Tg IFNy HTS – blocks Toxoplasma gondii growth in the presence of IFN-gamma; Toxoplasma gondii growth in IFN-gamma-treated host cells; active compounds read low; activity change, negative = inhibition, % (test concentration not listed); 69,000 tested, 3.8% active; AID 1259416; in the data active means activity change below about -70%, passing the limit was not always enough;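 further: host cells are HeLa cells infected with Toxoplasma gondii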
The depositor's hits bear a star; ! = repeats disagree. Shown is part of a subset that was picked to be rich in hits.

SMILES	Tg IFNy HTS
C=CCOCC12CCCOC1CCN(C(=O)C1=CCCC1)C2 (configuration not stated)	32
COc1cccc(-c2nc3c(s2)CN(S(=O)(=O)c2cc(C)cc(C)c2)CC3)c1	-85*
COc1ccc(Cc2cnc(NC(=O)Cn3c(C)cc(C)nc3=O)s2)cc1	-35
CN(Cc1ccccn1)C(=O)C1=NOC2(CCN(S(=O)(=O)c3ccc(F)cc3)C2)C1 (configuration not stated)	-80*
COC(=O)c1cnc(SCC(=O)Nc2cccc(Cl)c2)n1C	34
OC1(C(F)(F)F)CC(c2cccs2)=NO1 (configuration not stated)	-61
Cn1cc(CN2CC[C@@H]3[C@H]2CCN3Cc2ccsc2)cn1	-17
C[C@@H]1CN([C@@H](C)CO)C(=O)c2c(c3ccccc3n2C)-c2ccccc2CO[C@@H]1CN(C)S(=O)(=O)c1ccc([N+](=O)[O-])cc1	-50
O=C1C2C3C=CC(O3)C2C(=O)N1OCc1c(F)cccc1Cl (configuration not stated)	42
COCCN(Cc1ccccc1F)Cc1coc2ccc(C)cc2c1=O	-5
Cc1ccccc1-c1nc(CN2CCN(C(=O)Nc3ccc(Cl)cc3)CC2)c(C)o1	3
COc1ccc(Cc2nnc3sc(Cc4ccccc4)nn23)cc1	30
CCCCNC(=O)CCC1N=C2c3ccccc3N=C(SCc3cccc(F)c3)N2C1=O (configuration not stated)	8
CCN(CC)C(=O)CSc1nnc(COc2ccc(C)cc2)n1CC	-2
COC(=O)c1c(NCc2ccc(F)cc2F)c2cccc(Cl)c2[nH]c1=O	-76*
Cc1c(Cc2c(Cl)cccc2Cl)c(=O)oc2cc(O)ccc12	-71*
COc1cc(C(=O)O)ccc1NC(=O)[C@@H]1N[C@@H](CC(C)(C)C)[C@](C#N)(c2ccc(Cl)cc2F)[C@H]1c1cccc(Cl)c1F	-80*
O=C(O)CN1Cc2nc(CN3CCCCC3)oc2C1	-30
CCOc1ccc2[nH]c(=O)c(CN3CCCCC3c3nc(C)no3)cc2c1 (configuration not stated)	2
O=C(CN1CCCC1Cn1cccn1)Nc1ccnn1C1CCCC1 (configuration not stated)	1
COc1cccc2c1C(=O)c1c(O)c3c(c(O)c1C2=O)C[C@@](O)(C(C)=O)C[C@@H]3OC1CC(N)C(O)C(C)O1 (some centres not stated)	-75*
Cc1nn(Cc2nc(-c3ccc(NC(=O)c4ccc(F)cc4F)cc3)oc2C)c(C)c1C	-101*
NC1CC(=O)N(C2CCCCCC2)C1 (configuration not stated)	-26
COc1cccc(-c2nc(-c3cc(C(=O)N4CCC(N(C)C)C4)c4ccccn34)cs2)c1 (configuration not stated)	-1
Cc1ccc(NC(=O)c2ccc(CN3CCN(C)CC3)cc2)cc1Nc1nccc(-c2cccnc2)n1	-38
SMILES	Tg IFNy HTS
COC(=O)c1sccc1S(=O)(=O)N1CCN(c2ncnc3c(C)csc23)CC1	-85*
C[C@@H]1CN([C@H](C)CO)C(=O)c2cc(NS(=O)(=O)c3cn(C)cn3)ccc2O[C@H]1CN(C)C(=O)Nc1cccc2ccccc12	-1
Cn1c(=O)c2c3nc4ccccc4cc3c(=O)n(C)c2n(C)c1=O	-13
Cc1ncc(CN2CCC(c3nn(C)c(=O)n3-c3ccccc3)CC2)s1	-6
CC(=O)[C@H]1CC[C@H]2[C@@H]3CC=C4C[C@@H](O)CC[C@]4(C)[C@H]3CC[C@]12C	-74*
CCc1c(C)[nH]n2c(=O)cc(Cc3ccc(F)cc3)nc12	-103*
O=C(COc1ccc(Cl)cc1)Nc1c[nH]c(=O)[nH]c1=O	-106*
O=c1cc(CN2CCN(c3cccc(Cl)c3)CC2)c2cc(O)c(-c3ccccc3)cc2o1	33
COc1ccc(C(=O)N(Cc2ccc(SC)cc2)C2(C(=O)NCc3ccccc3)CCN(C(C)=O)CC2)cc1	-60
Cc1ccc(CN(CCN(C)C)C(=O)c2cccc3c2OCCO3)s1	-2
CSc1cccc(NC(=O)c2nc(Nc3ccccc3)c3ccccc3n2)c1	-5
Cc1ccc(C(=O)Nc2ccc(-c3nc(Cn4cc(C)cn4)c(C)o3)cc2)cc1	62
Nc1ncnc2c1c(-c1cnc3[nH]ccc3c1)nn2C1CCCC1	-77*
C=CCOCc1cncc2c1CCN(S(=O)(=O)c1cn(C)cn1)C2	-41
COc1ccc(NC(=O)Cn2c(=O)cc(C(=O)N3CCc4ccccc4C3)c3ccccc32)cc1	12
CSc1nnc(-c2ccccc2)n1C	31
Cc1cc2c(cc1O)NC(=O)CC2c1nccs1 (configuration not stated)	-29
CC1COC2(CCN(C(=O)c3ccn(C)n3)CC2)C1 (configuration not stated)	23
Cc1ccc(-c2nc3c(s2)CN(S(=O)(=O)c2ccccc2Cl)CC3)cc1	-56
CNC(=O)c1cc(-c2cnc3ccccc3c2)ccc1Cl	78
N#Cc1ccc(C#Cc2ccccc2)cc1	47
O=C(NCCc1csc(-c2ccc(Cl)cc2)n1)c1ccccc1C(F)(F)F	63
O=C(Cn1ncc2c(N3CCCC3)ncnc21)Nc1ccc(Br)cc1	195
CCc1ccc2c(c1)cc(S(=O)(=O)c1ccccc1)c(=O)n2CC(=O)NC1CCCCC1	-20
Cc1ccc(OCCN(C)Cc2ccc(CO)o2)c(C)c1	5
SMILES	Tg IFNy HTS
O=C(CCc1nc(-c2cccnc2)no1)NCCc1c[nH]c2ccccc12	118
C/C=C/c1ccc2c(c1)O[C@@H](CN(C)C(=O)Nc1ccc(OC)cc1)[C@@H](C)CN([C@@H](C)CO)S2(=O)=O	100
CCOC(=O)[C@@]12CCCN(Cc3ccccn3)C[C@@H]1CN(C(C)C)C2	17
COc1cccc(-c2nc3c(s2)CN(S(=O)(=O)c2cccc(C)c2)CC3)c1	-105*
Cc1cc(C)n(CC(=O)N2CCCC(C(=O)c3ccc(Cl)cc3C)C2)n1 (configuration not stated)	6
O=c1cc(-c2ccc(O)cc2)oc2cc(O)cc(O)c12	53
Cc1nc(-c2ccc(Cl)cc2)sc1CCNC(=O)c1ccccc1	-43
O=C(Nc1nccnc1C(=O)N1CCC(N2CCCCC2)CC1)c1ccccc1	-44
CN(C(=O)CSc1ccc(C(F)(F)F)cn1)c1c2c(nn1C)CCCC2	-26
COc1ccc(C2c3[nH]c4ccccc4c3CCN2C(=O)c2ccc(Br)cc2)cc1 (configuration not stated)	-89*
CCn1c(=O)c(-c2nc(-c3cccc(OC)c3OC)no2)c(O)c2ccccc21	12

Source: PubChem BioAssay (Broad Institute)
